Results reported in PubChem BioAssay AID1159580 (chemical genetic matrix, 2015).
“And” between values parts separate entries of the source, which are not always exact repeats. Identical values can stand only once. Out of some 5,500 compounds screened, about 2,000 (36%) were called active. Inconclusive results (about 18%) are left out. Cut-off read from the data, not from the text of the source: active = normalized growth mostly below about 0.91 (no sharp cut-off); inconclusive = no clear call, values can overlap the other calls; inactive = mostly above about 0.92. This is one part of the list.

Experiment: chemical genetic growth profiling, strain panel (AID 1159580);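 note: tested at 20 µM; growth read once vehicle control cultures reached saturation at 30 °C; 1 = growth at the plate median or of vehicle wells; lower values mean less growth of the strain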
Details: S. cerevisiae deletion strains, growth OD

Measured: normalized growth

CC(C(=O)O)c1ccc(C(=O)c2cccs2)cc1 (configuration not stated)
inactive: locus YAL021C, strain ccr4, active compounds read low 1.02 | locus YAL026C, strain drs2, active compounds read low 1.01 | locus YAL030W, strain snc1, active compounds read low 1 | locus YBL061C, strain skt5, active compounds read low 1 | locus YBR009C, strain hhf1, active compounds read low 1.01 | locus YBR021W, strain FUR4, active compounds read low 0.987 | locus YBR023C, strain chs3, active compounds read low 0.995 | locus YBR171W, strain sec66, active compounds read low 0.985 | locus YBR229C, strain ROT2, active compounds read low 1.01 | locus YBR231C, strain swc5, active compounds read low 1 | locus YBR279W, strain paf1, active compounds read low 0.996 | locus YCL011C, strain gbp2, active compounds read low 1.01 | locus YCL016C, strain dcc1, active compounds read low 0.998 | locus YCL029C, strain bik1, active compounds read low 1.01 | locus YCL061C, strain MRC1, active compounds read low 1.01 | locus YCL069W, strain vba3, active compounds read low 0.997 | locus YCR088W, strain abp1, active compounds read low 0.996 | locus YDL005C, strain med2, active compounds read low 0.995 | locus YDL035C, strain GPR1, active compounds read low 1.01 | locus YDL040C, strain nat1, active compounds read low 0.998 | locus YDL074C, strain BRE1, active compounds read low 1 | locus YDL101C, strain DUN1, active compounds read low 1.01 | locus YDL134C, strain PPH21, active compounds read low 1 | locus YDL185W, strain tfp1, active compounds read low 0.999 | locus YDL192W, strain arf1, active compounds read low 1.01 | locus YDR001C, strain nth1, active compounds read low 0.993 | locus YDR069C, strain doa4, active compounds read low 0.994 | locus YDR101C, strain arx1, active compounds read low 1 | locus YDR137W, strain rgp1, active compounds read low 0.963 | locus YDR159W, strain sac3, active compounds read low 0.991 | locus YDR162C, strain NBP2, active compounds read low 1.01 | locus YDR195W, strain ref2 0.976 | locus YDR297W, strain sur2, active compounds read low 0.999 | locus YDR318W, strain mcm21, active compounds read low 1.02 | locus YDR334W, strain swr1, active compounds read low 0.989 | locus YDR335W, strain msn5, active compounds read low 1.01 | locus YDR388W, active compounds read low 1.02 | locus YDR392W, strain spt3, active compounds read low 1.03 | locus YDR502C, strain sam2, active compounds read low 1.03 | locus YEL003W, strain gim4, active compounds read low 0.987 | locus YEL037C, strain rad23, active compounds read low 1 | locus YEL061C, strain CIN8 (second series), active compounds read low 1 | locus YEL061C, strain CIN8, active compounds read low 1 | locus YER015W, strain faa2, active compounds read low 0.989 | locus YER016W, strain bim1, active compounds read low 1.02 | locus YER110C, active compounds read low 1.02 | locus YER111C, strain swi4, active compounds read low 0.985 | locus YER155C, strain BEM2 (second series), active compounds read low 1 | locus YER155C, strain BEM2, active compounds read low 0.992 | locus YER167W, strain BCK2, active compounds read low 1 | locus YFR010W, strain ubp6, active compounds read low 0.991 | locus YGL078C, strain dbp3, active compounds read low 1.01 | locus YGL086W, strain mad1, active compounds read low 1 | locus YGL167C, strain pmr1, active compounds read low 0.994 | locus YGL173C, strain kem1, active compounds read low 0.993 | locus YGL227W, strain vid30, active compounds read low 0.99 | locus YGL240W, strain doc1, active compounds read low 1 | locus YGL248W, strain PDE1, active compounds read low 1.01 | locus YGL253W, strain hxk2, active compounds read low 1.01 | locus YGR135W, strain pre9, active compounds read low 1.01 | locus YGR252W, strain gcn5, active compounds read low 1 | locus YHR013C, strain ard1, active compounds read low 0.989 | locus YHR027C, strain rpn1, active compounds read low 1.01 | locus YHR030C, strain SLT2, active compounds read low 0.998 and 1 | locus YHR079C, strain IRE1 (second series), active compounds read low 1.01 | locus YHR079C, strain IRE1, active compounds read low 0.999 | locus YHR094C, strain hxt1, active compounds read low 1.01 | locus YHR129C, strain ARP1, active compounds read low 1 | locus YHR142W, strain chs7, active compounds read low 0.995 | locus YHR200W, strain rpn10, active compounds read low 1.01 | locus YIL066C, strain RNR3, active compounds read low 1.01 | locus YIL073C, strain SPO22, active compounds read low 1.07 | locus YIL125W, strain kgd1, active compounds read low 1.01 | locus YIR030C, strain dcg1, active compounds read low 1.01 | locus YJL092W, strain hpr5, active compounds read low 0.996 | locus YJL095W, strain BCK1 (second series), active compounds read low 1 | locus YJL095W, strain BCK1, active compounds read low 1 and 0.971 | locus YJL115W, strain asf1, active compounds read low 0.995 | locus YJL129C, strain trk1, active compounds read low 0.982 | locus YJL134W, strain LCB3, active compounds read low 1 | locus YJL154C, strain vps35, active compounds read low 0.99 | locus YJL164C, strain tpk1, active compounds read low 1.03 | locus YJL166W, strain qcr8, active compounds read low 0.99 | locus YJL168C, strain set2, active compounds read low 1.01 | locus YJL187C, strain SWE1 (second series), active compounds read low 1.01 | locus YJR043C, strain POL32, active compounds read low 0.982 | locus YJR066W, strain TOR1, active compounds read low 0.952
